Experimental data as given in PubChem BioAssay (EPA / NIEHS).
Active and inactive are the calls of the source. The calls were made as follows: active = hit-call score of the fitted dose curve at least 0.9, where 1 is the maximum; inconclusive = response in the unintended direction; inactive = score below 0.9.

Assay: CPHEA_Stoker_NIS_Cytotoxicity: Cytotoxicity Assessment for CPHEA's Radioactive Iodide Uptake (RAIU) Assay for Sodium/Iodide Symporter (NIS) Inhibition, Stoker and Laws Labs (AID 2283897);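 as to AC50: active means loss of ATP signal versus DMSO meaning cytotoxicity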
Protocol: CPHEA_Stoker_NIS is a cell-based, single-readout assay that uses hNIS-HEK293T-EPA, a novel human kidney cell line expressing human NIS, with measurements taken at 2 hours after chemical dosing in a 96-well plate. This radioactive iodide uptake (RAIU) assay is used to identify inhibitors of NIS-mediated iodide uptake. A parallel cytoxicity assay (Cell Titer Glo, Promega) was also run in the same cell line.CPHEA_Stoker_NIS_Cytotoxicity is one of 2 assay components measured from the CPHEA_Stoker_NIS assay. It is designed to make measurements of atp content, a form of viability reporter, as detected with bioluminescence signals by Luciferase-coupled ATP quantitation technology.Data from the assay component CPHEA_Stoker_NIS_Cytotoxicity was analyzed at the endpoint, CPHEA_Stoker_NIS_Cytotoxicity, in the positive analysis fitting direction relative to DMSO as the negative control and baseline of activity. Using a type of viability reporter, measures of ATP content for loss-of-signal activity can be used to understand the viability. To generalize the intended target to other relatable targets, this assay endpoint is annotated to the cell cycle intended target family, where the subfamily is cytotoxicity.
hNIS-HEK293T-EPA cells were seeded with a MultiFlo FX dispenser (BioTek, Winooski, VT) into ScintiPlate-96 microplates (Perkin Elmer, Waltham, MA) at a density of 4.0x10^4 cells per well in 200uL growth media and incubated for 40 hours before experimentation. On day of the assay, carrier-free 125I (Perkin-Elmer, Waltham, MA; specific activity: 17.4Ci/mg) was diluted with Hanks' balanced salt solution (Sigma, St. Louis, MO) supplemented with 10mM HEPES (uptake buffer; pH 7.4) at 5uCi/mL (288pg 125I/mL uptake buffer; 2.30nM). The assay was initiated by washing cells twice with 200uL uptake buffer using a 96-well Tecan HydroSpeed plate washer (Tecan, Mannedorf, Switzerland). Uptake buffer (59.7uL) was then added back to each well. Chemical samples (350nL at 200X) were administered using the HDR tool as previously described to achieve a 1X chemical/0.5% final DMSO concentration with subsequent addition of 10uL of 125I dilution (final [125I]: 329pM; 2.88pg/well) for a final reaction volume of 70uL/well. Cells were incubated at room temperature for 2 hours and then washed twice with 200uL ice cold uptake buffer. All uptake buffer was aspirated from wells, plates were sealed, and read on a MicroBeta2 plate reader (Perkin Elmer, Waltham, MA) using a detection protocol to measure CPM corresponding to intracellular 125I concentration. Each chemical concentration (0.001, 0.01, 0.1, 1.0, 10, and 100uM) was assayed in triplicate with three independent biological replicate plates (3 sequential cell passages). Additionally, a concentration response of NaClO4 (0.001, 0.01, 0.1, 1.0, 10, and 100uM) served as a positive control inhibition curve on each RAIU assay plate. DMSO control wells were assayed on each plate as a measure of maximum iodide uptake for normalization and determination of intra- and inter-assay variation. (Toxicol In Vitro, 2017, 40:66-78).
For CCC[CH2][Sn]([Cl])([CH2]CCC)[CH2]CCC, the AC50 was 3.44 µM (active). With Nc1ccc(Cl)cc1N the outcome was “inactive”. For CCOC(=O)[C@]1(c2ccccc2)Oc2ccccc2[C@@H]1N, the AC50 was 1.38 µM (active). In the case of CC(C)COC(=O)c1ccccc1C(=O)OCC(C)C, the outcome is reported as “inactive”. For O=[N+]([O-])c1ccc(Oc2ccc(Cl)cc2Cl)cc1, the outcome was “inactive”. For Brc1ccc(Oc2ccccc2)cc1, the outcome was “inactive”. With CCCCCOC(=O)c1ccccc1C(=O)OCCCCC the outcome was “inactive”. With COP(=S)(OC)SCN1C(=O)c2ccccc2C1=O the outcome was “inactive”. For ClC1=C(Cl)C2(Cl)C3C(Cl)C=CC3C1(Cl)C2(Cl)Cl (stereo unspecified), the outcome was “inactive”. For c1ccc2c(c1)oc1ccccc12, the outcome was “inactive”. For CCNS(=O)(=O)C(F)(F)C(F)(F)C(F)(F)C(F)(F)C(F)(F)C(F)(F)C(F)(F)C(F)(F)F, the outcome was “inactive”. With CCC(C)c1ccc(O)cc1 (stereo unspecified) the outcome was “inactive”. For CN(C)c1ccc(C(=O)c2ccc(N(C)C)cc2)cc1, the outcome was “inactive”. In the case of ClC1=C(Cl)[C@]2(Cl)[C@H]3[C@H]([C@@H]4C=C[C@H]3C4)[C@@]1(Cl)C2(Cl)Cl, the outcome is reported as “inactive”. With Clc1ccc(C(c2ccc(Cl)cc2)C(Cl)Cl)cc1 the outcome was “inactive”. With Oc1ccc2ccc3cccc4ccc1c2c34 the outcome was “inactive”. With CCCCOC(=O)c1ccccc1C(=O)OCc1ccccc1 the outcome was “inactive”. With Clc1ccc(C(c2ccc(Cl)cc2)C(Cl)(Cl)Cl)cc1 the outcome was “inactive”. For Cc1cc(N=Nc2ccccc2C)ccc1N, the outcome was “inactive”. For CC(C)(C)C(O)(CCc1ccc(Cl)cc1)Cn1cncn1 (stereo unspecified), the outcome was “inactive”. With [Cl-].[Cl-].[Hg+2] the AC50 was 39.4 µM (active). In the case of CC(C)(O)c1cnn2c(-c3ccc(F)c(-c4c(F)cccc4C#N)c3)cnc2n1, the outcome is reported as “inactive”. In the case of O=[N+]([O-])C(Br)(CO)CO, the outcome is reported as “inactive”. With Cc1cccc(N)c1N the outcome was “inactive”. With CCCCCCCCn1sccc1=O the outcome was “inactive”. For CC(C)(OOC(C)(C)c1ccccc1)c1ccccc1, the outcome was “inactive”.
